Assay results: ChEMBL document CHEMBL3988442, “University of Dundee, Small-Polar-MMV Screening Library” (2021)
Screen size: about 48,000 compounds; about 13,000 (27%) showed an effect of 50% or more. The list shows a part of the results.

Tested on: Wolbachia pipientis
Test: Anti-Wolbachia Cell-Based Screen
Assay type: functional
Parameters: scale not given: in the data most compounds retested in dose-response had high values
Settings: 5 µM

Compound	Percent Effect
COc1ccc2[nH]cc(CCNC(=O)C3CCCN(C(C)=O)C3)c2c1 (stereo unspecified)	94.67%
CC(=O)N1CCO[C@@H]2CN(Cc3ccccc3F)C[C@@H]2C1.O=C(O)C(F)(F)F	102.5%
COc1ccc(C2CCCN2C(=O)Nc2ccc(OC)nc2)cc1 (stereo unspecified)	2.775%
CCC(CC)n1nc(C)cc1NC(=O)CC1CCOCC1	0.9076%
CCC[C@@H]1CN(C(=O)c2c(F)ccc(C)c2Cl)C[C@H]1C(=O)O	10.65%
CCCc1cc(NC(=O)c2ccc(Cl)c(N3CCNC3=O)c2)n[nH]1	5.533%
COc1cccc(NC(=O)CNc2ccc(C(=O)N(C)C)c(Cl)c2)c1	14.49%
Cc1cnn(CC2CCCN2Cc2nc3ccccc3n2C)c1 (stereo unspecified)	0.7122%
Cn1c(Cn2ccnc2)nnc1C1CCN(Cc2cccnc2N)CC1	-5.827%
OCC1(O)CCCN(Cc2nnc(-c3ccccc3)o2)CC1 (stereo unspecified)	97.17%
Cc1ccsc1-c1nccn1CCS(=O)(=O)N1CCCC1	-5.417%
COc1ccc(C)c2c1N(C(=O)c1cnc3onc(C)c3c1)CCC2	2.409%
COCC1c2c(cnn2CC2CCOCC2)CCN1Cc1ccoc1.O=C(O)C(F)(F)F.O=C(O)C(F)(F)F (stereo unspecified)	-3.551%
CCCc1cc(C(=O)N2C[C@H]3CC=C(C)C[C@H]3C2)ccn1	-1.263%
N#Cc1cccnc1NCc1cccnc1N1CCCCC1	16.56%
CC(C)(N)C(=O)N1CCC(c2nccnc2Oc2cccc(F)c2)CC1	92.95%
Cc1ccc(C2CCCCCN2CCNS(C)(=O)=O)o1 (stereo unspecified)	-18.53%
CCCNC(=O)c1cc2c(s1)CCN2c1ncccn1	122.6%
Cc1ccc(C2CCCCCN2Cc2cn(C)nc2C)cc1 (stereo unspecified)	6.787%
O=C(NCCNC(=O)c1scnc1Cl)c1ccccc1	-1.754%
Cn1cc(C(=O)N2C[C@@H]3CN(S(C)(=O)=O)CCO[C@@H]3C2)cn1	95.46%
COCCNC(=O)Cn1c(C)cc2nc(SC)n(CC(C)C)c(=O)c21	0.09267%
CCN(CC)CCCN1CCC(NC(=O)OC(C)(C)C)CC1	13.41%

Compound	Percent Effect
Cn1cc(C(=O)N[C@@H]2CN(CC3CCOCC3)[C@@H]3CCCO[C@@H]32)cn1.O=C(O)C(F)(F)F	-2.907%
O=C(c1cc[nH]n1)N1CCc2ncnc(N3CCSCC3)c2CC1	19.12%
Cc1ccc(C(CNCc2cccn2C)N2CCOCC2)s1 (stereo unspecified)	12.06%
CC(C)CN(CC(=O)O)C(=O)c1ccc(F)cc1	116.8%
O=C(c1ccc(-n2ccnc2)nn1)N1CCCC1CCc1ccccc1 (stereo unspecified)	7.406%
Cc1nc(N2C[C@@H](CN3CCCN(C)CC3)[C@@H](CO)C2)c2sccc2n1	6.466%
O=c1cc(-c2cccnc2)nc(-c2ccc(CN3CC[C@@H](O)C3)cc2)[nH]1	3.03%
CN(CCC1CCCCO1)c1nncc(-c2ccccc2)n1 (stereo unspecified)	3.225%
COCc1nc(N(C)C/C=C/c2ccccc2)c2cnn(C)c2n1	-13.22%
CN1N=C(C(=O)N2CCCC(CCc3c(F)cccc3F)C2)CCC1=O (stereo unspecified)	7.677%
NC(=O)C1(CCCc2ccccn2)CCCN(CCO)C1 (stereo unspecified)	112.7%
CS(=O)(=O)c1ccc(CNC2CCCN(c3cccnn3)C2)cc1 (stereo unspecified)	6.689%
O=C(NCC1COC2(CCOCC2)O1)c1csc(-c2cccc(Cl)c2)n1 (stereo unspecified)	108.1%
Cc1cc(NCC2CC(=O)Nc3ccccc32)nc(C)n1 (stereo unspecified)	2.28%
O=C(O)C(F)(F)F.O=C1CCC2(CCCN(Cc3ccccc3F)C2)N1CC1CC1 (stereo unspecified)	-58.45%
Cc1cnc(CNC(=O)[C@@]23CCO[C@@H]2CCN(C2CCCC2)C3)cn1.O=C(O)C(F)(F)F	116.3%
Cc1ccc(CNC(=O)N(Cc2ccccc2F)C2CC2)cn1	-4.204%
COc1ccc(Nc2ncccc2C#N)cc1N1CCCC1=O	9.755%
O=C(Cc1csc(-c2ccccc2F)n1)NCc1ccc(C(=O)O)cc1	91.75%
CC(C)NC(=O)[C@H]1C[C@@H]2CN(C(=O)NC(C)C)C[C@H]1O2	-20.07%
Cc1ccc(C2(O)CCN(Cc3nc(C)n4ccccc34)CC2)nc1	-9.121%
COCC1CCN(C(=O)c2cccc(S(=O)(=O)NC3CCCC3)c2)C1 (stereo unspecified)	8.028%
CC(CNCc1ccc(Cl)c(Cl)c1)Oc1ccccn1.Cl (stereo unspecified)	9.6%

Compound	Percent Effect
COCC(=O)N1CCN(S(=O)(=O)c2ccccc2)[C@@H](C(=O)OC)C1	2.651%
CS(=O)(=O)N1CCC2(CC1)NCCn1c(-c3ccccc3)cnc12.O=C(O)C(F)(F)F.O=C(O)C(F)(F)F	-8.058%
Cc1noc(C)c1-c1nc(C2CCCN(C(=O)C(C)C)C2)ccc1CO (stereo unspecified)	110.5%
CSc1nccn1-c1ccc(C(=O)NCC2CC2)cc1	114.7%
O=S(=O)(NCCN1CC=CC1)c1ccc(Cl)cc1	-10.33%
Cc1nn2c(N3CCS(=O)(=O)CC3)cc(-c3ccccc3)nc2c1C	-7.306%
CNC(=O)c1cccc(CCNS(C)(=O)=O)c1	-1.562%
CN(Cc1cnc(C(C)(C)C)nc1)Cc1nc2ccc(F)cc2[nH]1	92.92%
Cn1c(=O)ccn(CC(=O)NCC2Cc3ccccc3O2)c1=O (stereo unspecified)	4.727%
CCOCc1nn(CC2CC2)c2c1CN(Cc1cccs1)CC2.O=C(O)C(F)(F)F.O=C(O)C(F)(F)F	105%
O=C(c1cccc(NCCO)c1)N1CCOCC1	0.9463%
CN(CC(F)(F)F)C(=O)c1ccc(F)c(NS(C)(=O)=O)c1	-3.424%
CCCc1cc(NCCC2CCCOC2)n2nccc2n1 (stereo unspecified)	-37.65%
CC(C)(C)NC(=O)[C@@H]1Cc2ccccc2CN1Cc1cccs1	16.75%
CCCSc1ncc(-c2nccn2CCC(N)=O)cn1	-44.89%
CC(Cn1cccn1)NC(=O)NCCc1cnn(C)c1 (stereo unspecified)	-2.639%
CC(C)S(=O)(=O)N1C[C@@H](O)[C@H](N(C)Cc2ccc(F)cc2)C1	92.86%
CSc1ccccc1C(=O)NCc1cc2n(n1)CCCN(CC(C)C)C2	-7.136%
CCOCCN1CCN(CC(=O)NC2(C#N)CCCC2)CC1CC (stereo unspecified)	-13.43%
Cc1nc2cc(C(=O)N3CCn4c(nnc4C4CC4)C3)ccc2s1	86.87%
CCc1nn(C)c(CC)c1CNC(=O)Nc1cccc([S+](C)[O-])c1 (stereo unspecified)	3.217%
COCC(=O)Nc1cc(Br)cnc1OCC(F)(F)F	-8.259%
COC(=O)C(NC(=O)COC1CCCCC1)c1ccccc1 (stereo unspecified)	3.192%

Compound	Percent Effect
Cn1cccc1C(=O)N1CCN(Cc2ccncc2)c2ncccc2C1.O=C(O)C(F)(F)F.O=C(O)C(F)(F)F	-28.33%
NC(=O)c1cncc(N2CCN(Cc3ccc(F)cc3Cl)CC2)n1	-6.115%
Cn1cnc2c1CCN(Cc1nc(Cc3ccccc3)no1)C2	-6.335%
Cc1cc(C(=O)N2C[C@@H](CN3CCCCC3)[C@@H](CO)C2)ccc1O	-7.322%
NC1(C(=O)NCC2CCCN(Cc3ccccc3F)C2)CCCC1 (stereo unspecified)	-12.52%
O=S1(=O)CCCN1Cc1coc(-c2cccs2)n1	4.552%
COc1ccc(Oc2ncccc2C(F)(F)F)cc1CN1CCCC1	21.25%
O=C(O)C(F)(F)F.c1cnn(Cc2nnc3n2CCCN(CC2CCOCC2)C3)c1	-9.289%
O=C(CCSc1ccccc1)NCC1CCN(Cc2ccsc2)CC1	78.72%
CCn1ncc(-c2cc(C(F)F)n3nc(CCC(=O)O)nc3n2)c1C	94.49%
O=S(=O)(CCN1CCOC(Cn2cncn2)C1)c1ccccc1 (stereo unspecified)	-0.6358%
CC(=O)N1CCC(C(=O)NCCc2c[nH]c3cc(C)ccc23)CC1	104%
CN(c1ccc(CNc2c(Cl)cccc2C#N)cc1)S(C)(=O)=O	0.1811%
CCCS(=O)(=O)N1C[C@@H]2CN(Cc3cccs3)CCO[C@@H]2C1.O=C(O)C(F)(F)F	8.558%
Cc1nnc2n1CCN(Cc1nc3ccccc3o1)C2	13.24%
Cl.NC(=O)COc1ccc(CNCc2ccc(F)c(F)c2)cc1	-10.35%
COc1ccc(CN2C[C@@H](CN(C)C)[C@@H](CO)C2)cc1OC	17.76%
CN(CCc1ccccn1)C(=O)Nc1cc(C(F)(F)F)c[nH]c1=O	14.36%
COc1ccc(NC(=O)NC(C)c2nc[nH]n2)cc1 (stereo unspecified)	-2.331%
COCCNC(=O)[C@@]12CCO[C@@H]1CCN(Cc1scnc1C)C2.O=C(O)C(F)(F)F	6.926%
COc1ccc(CNC(C)c2cn[nH]c2C)cc1 (stereo unspecified)	2.524%
O=C(O)C1(n2ccnc2)CCN(Cc2ccc3occc3c2)CC1	-4.381%
CN(Cc1cccnc1)CC1CC12CCN(c1nncs1)CC2.O=C(O)C(F)(F)F.O=C(O)C(F)(F)F.O=C(O)C(F)(F)F (stereo unspecified)	10.12%

Compound	Percent Effect
CC(C)N1CCC(CC(=O)N2CCN(Cc3nccn3C)CC2)CC1	103.8%
N[C@H]1CN(C(=O)c2ccc3[nH]c(=O)c(=O)[nH]c3c2)C[C@@H]1c1ccccc1	97.68%
COc1ccc2c(c1)OCC(Cc1ccc(N)cn1)C2 (stereo unspecified)	-6.73%
CCN(C(=O)C1=NN(c2ccccc2)C(=O)CN1)c1ccccc1	14.38%
CCOc1ncccc1C(=O)NC1CCCN(c2ncccn2)C1 (stereo unspecified)	120.7%
c1cc(CN2CCC(c3ccncc3)CC2)cc(Cn2cccn2)c1	-4.875%
CCc1nc(CN2CCN(C(=O)c3cc(C)nn3C)CC2)cs1	-4.839%
COC(=O)C1CN(Cc2ccn(-c3ccc(F)cc3)n2)CCO1 (stereo unspecified)	-3.694%
CCO[C@@H]1CC[C@H]2[C@H]1OCCN2Cc1ccc(F)cc1	96.26%
OCCNc1cc(-c2ccccc2)ncn1	107.4%
Cc1cc(C2CCCCN2C(=O)CN2C(=O)OC(C)(C)C2=O)no1 (stereo unspecified)	120.5%
c1csc(-c2noc(CN3CCc4cncnc4C3)n2)c1	93.12%
Cc1nn(C)c(C)c1C1CCCN1Cc1nc(-c2ccco2)oc1C (stereo unspecified)	-2.901%
COC(C(=O)N1CCN(c2cccc(Cl)c2)C(=O)C1)c1ccccc1 (stereo unspecified)	-8.872%
Cc1ccccc1CN1C[C@@H]2COC[C@]2(CNC(=O)C2CCC2)C1.O=C(O)C(F)(F)F	116.7%
O=C1CCC2(CCN(c3ncc(F)cn3)CC2)N1CCN1CCCC1	20.59%
Clc1cccc(Cl)c1CN(CCCN1CCOCC1)Cc1cccnc1	149.3%
Cc1cccc(C(=O)N2CCC(C(=O)c3cc(F)ccc3F)CC2)n1	159.7%
Cc1cc(N(C)Cc2c(C)noc2C)n2nc(C)c(C)c2n1	-2.032%
